A selection: hits, their analogues and other compounds. The true share with any hit is near 3%.
SENP7 inh = blocks the human protease SENP7; 330,000 compounds, 1.5% hits; recombinant SENP7, Z-RLRGG-aminoluciferin luminescence, 40 min; inhibition, % at 5 µM; Q9BQF6;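 active = inhibition above about 50% at the single test dose, limit read from the data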
SENP8 block-1 = SENP8 protease inhibition; 330,000 compounds, 1.2% hits; purified SENP8, Z-RLRGG-aminoluciferin cleavage, luminescence; AID 2540; inhibition, % at 10 µM; Q96LD8; in the data active = inhibition above about 50%
PPC-1+TRAIL kill = compounds killing PPC-1 cancer cells with TRAIL present (potentiator screen, no TRAIL-free arm). 220,000 compounds, 0.41% hits. PPC-1 cells + TRAIL, ATPLite viability luminescence. cell killing (% activity), % at 4 µM or 5 µM. AID 1443;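 active = cell killing above 50% in the first pass at 4 µM, then a duplicate retest at 5 µM averaging 50% or more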
TRAIL sens C8 = caspase-8 TRAIL sensitization; NB7+C8 cells + TRAIL, ATPlite viability luminescence; inhibition (viability loss, TRAIL sensitization), % at 10 µM; 360,000 compounds, 1% hits;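 active = compounds causing at least 50% loss of cell viability in the single-dose screen, relative to plate controls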
SENP6 block = SENP6 protease inhibition; Q9GZR1; Recombinant SENP6 catalytic domain, aminoluciferin luminescence; inhibition, % at 10 µM; 330,000 compounds, 1.8% hits;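 active = inhibition above about 50% at the single tested dose, limit read from the data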
Target sequence (Q9GZR1 628-1112 limits assumed): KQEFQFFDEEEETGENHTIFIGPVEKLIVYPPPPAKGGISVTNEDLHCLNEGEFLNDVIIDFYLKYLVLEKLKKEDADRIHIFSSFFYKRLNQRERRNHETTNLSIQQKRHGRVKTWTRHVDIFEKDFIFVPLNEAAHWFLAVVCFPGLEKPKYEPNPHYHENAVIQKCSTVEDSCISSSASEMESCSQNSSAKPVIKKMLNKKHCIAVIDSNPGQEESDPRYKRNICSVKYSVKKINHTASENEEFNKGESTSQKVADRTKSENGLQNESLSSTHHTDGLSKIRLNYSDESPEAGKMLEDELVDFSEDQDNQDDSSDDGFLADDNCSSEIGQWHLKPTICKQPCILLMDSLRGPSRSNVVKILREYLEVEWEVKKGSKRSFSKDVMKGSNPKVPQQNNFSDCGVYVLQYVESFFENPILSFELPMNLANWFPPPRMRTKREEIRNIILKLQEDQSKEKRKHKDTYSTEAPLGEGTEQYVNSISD
SENP8 block-2 = blocks human SENP8 cleavage of Nedd8 substrate. recombinant SENP8, Nedd8 substrate fluorescence. inhibition, % at 20 µM. 360,000 compounds, 0.64% hits. AID 602440; in the data active = inhibition mostly above about 40%, no sharp cut-off; inactive = mostly below about 27%
SENP8 conf-1 = confirmation of human SENP8 protease inhibitors; shares compounds with SENP7 inh; inhibition, % at 12.5 µM; 6,200 compounds, 40% hits; Recombinant SENP8, Z-RLRGG-aminoluciferin luminescence, 60 min; AID 488912;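 active = mean inhibition across replicates above about 50%, limit read from the data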
SENP6 conf = confirmation of human SENP6 protease inhibitors | 6,200 compounds, 58% hits | recombinant SENP6, Z-RLRGG-aminoluciferin luminescence | inhibition, % at 12.5 µM | shares compounds with SENP7 inh
SENP7 conf = human SENP7 inhibition, confirmed | shares compounds with SENP7 inh | 6,200 compounds, 69% hits | recombinant SENP7, Z-RLRGG-aminoluciferin luminescence, 40 min | inhibition, % at 12.5 µM
Casp3 select = inhibits human caspase-3 in SENP selectivity test | shares compounds with SENP7 inh | purified caspase-3, Z-DEVD-aminoluciferin luminescence, 60 min | inhibition, % at 12.5 µM | 6,200 compounds, 60% hits;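 active = mean inhibition above about 50%, limit read from the data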
SENP luc ctr = interferes with luciferase luminescence in SENP counter-screen; inhibition, % at 12.5 µM; AID 488919; Pre-incubated SENP8/Z-RLRGG-aminoluciferin, luciferase luminescence interference; shares compounds with SENP7 inh; 6,200 compounds, 39% hits;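 active = mean inhibition above about 50% when retested at one dose, limit read from the data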
SENP8 conf-2 = SENP8 (human) inhibition, single concentration confirmation | inhibition, % at 25 µM | purified SENP8, Nedd8-AMC/pro-Nedd8 cleavage fluorescence, 30 min | 1,400 compounds, 15% hits | shares compounds with SENP8 block-2; in the data active = inhibition mostly above about 39%, no sharp cut-off; inactive = mostly below about 34%
Large screens that a line does not name were inactive (follow-up assays come after a bar, where shown).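 Rule for the calls, unless noted: active = mean inhibition above about 50% in the one-dose retest (limit read from the data); inactive = the rest.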

CCOC(=O)c1ccc(OCC(=O)c2ccc(O)cc2O)cc1	SENP6 block 55 | SENP8 conf-1 inactive | SENP6 conf inactive | SENP7 conf 64 | Casp3 select 66 | SENP luc ctr inactive
CC(C)(C)c1ccc(C(=O)NNc2cc(N3CCCCC3)nc(N3CCCCC3)n2)cc1	SENP7 inh 74, SENP6 block 86, SENP8 block-2 48 | SENP8 conf-1 inactive | SENP6 conf inactive | SENP7 conf inactive | Casp3 select inactive | SENP luc ctr inactive | SENP8 conf-2 79
COc1ccccc1N1C(C)=CC(=C(C#N)c2nc3ccccc3s2)C=C1C	SENP6 block 61, SENP8 block-2 67 | SENP8 conf-1 inactive | SENP6 conf inactive | SENP7 conf inactive | Casp3 select inactive | SENP luc ctr inactive | SENP8 conf-2 inactive
Cc1ccc(S(=O)(=O)N2C[C@H]3C(=O)C[C@@H](c4ccccc4)N(S(=O)(=O)c4ccc(C)cc4)[C@H]3C[C@H]2c2ccc(Cl)cc2)cc1	none (no result: SENP7 inh, SENP8 block-1, PPC-1+TRAIL kill, SENP6 block)
O=C(CCc1ccccc1)c1c(O)cc(O)cc1O	SENP8 block-1 52, SENP6 block 63, SENP8 block-2 48 | SENP8 conf-1 65 | SENP6 conf 60 | SENP7 conf 77 | Casp3 select inactive | SENP luc ctr 67 | SENP8 conf-2 inactive
COCc1cc(CN2CCCC(C(=O)Nc3ccc(-c4ccco4)cc3)C2)ccc1OC (stereo not drawn)	none (no result: PPC-1+TRAIL kill)
O=C(Cn1c(=O)c2cccn2c2cccnc21)N1CCN(c2ccc(Cl)cc2)CC1	none (no result: PPC-1+TRAIL kill)
CCCCN(C)CCC(=O)Nc1ccc2c(c1)CCC2	none
Cc1ccc(/C=N/NC(=O)c2cc(C)oc2C)cc1	SENP7 inh 86, SENP8 block-1 74, TRAIL sens C8 50, SENP6 block 84, SENP8 block-2 41 | SENP8 conf-1 inactive | SENP6 conf 74 | SENP7 conf 95 | Casp3 select 90 | SENP luc ctr 82 | SENP8 conf-2 inactive
CCc1nnc(NC(=O)CCC(=O)Nc2ccc(Cl)cc2)s1	none (no result: PPC-1+TRAIL kill)
Cc1onc(-c2c(Cl)cccc2Cl)c1C(=O)c1ccccc1	none
CN(C)c1cc(N/N=C\c2ccccc2)nc(N(C)C)n1	SENP7 inh 71, SENP6 block 76, SENP8 block-2 51 | SENP8 conf-1 61 | SENP6 conf 76 | SENP7 conf inactive | Casp3 select inactive | SENP luc ctr inactive | SENP8 conf-2 69
O=C1C2=C(c3ccccc31)[N+](=O)[C@@H]1CCCC[C@@H]1N2[O-]	SENP7 inh 57, SENP6 block 81, SENP8 block-2 74 | SENP8 conf-1 inactive | SENP6 conf 56 | SENP7 conf inactive | Casp3 select inactive | SENP luc ctr inactive | SENP8 conf-2 74
NC(=S)NNc1cccc2cccnc12	SENP6 block 91, SENP8 block-2 51 | SENP8 conf-1 inactive | SENP6 conf inactive | SENP7 conf inactive | Casp3 select inactive | SENP luc ctr inactive | SENP8 conf-2 66
N/C(=N\OC(=O)CC1CCCCC1)c1cccc(Br)c1	none (no result: PPC-1+TRAIL kill)
O=C1C[C@@H]2C(=O)N(c3ccccc3)C(=O)[C@@H]2[C@@H]2CN(S(=O)(=O)c3ccccc3)[C@@H](c3ccccc3)[C@H]12	none (no result: SENP7 inh, SENP8 block-1, PPC-1+TRAIL kill, SENP6 block)
CCC(=O)Nc1cccc(-c2ccc(N3CCN(C)CC3)nn2)c1	none (no result: PPC-1+TRAIL kill)
CC1CCN(c2ccc(NC(=O)c3ccc([N+](=O)[O-])o3)cc2)CC1	SENP7 inh 78, TRAIL sens C8 94, SENP6 block 75, SENP8 block-2 55 (no result: PPC-1+TRAIL kill) | SENP8 conf-1 inactive | SENP6 conf inactive | SENP7 conf inactive | Casp3 select inactive | SENP luc ctr inactive | SENP8 conf-2 inactive

Source: PubChem BioAssay (Sanford-Burnham Center for Chemical Genomics)
